Hits are enriched below; roughly 3.8% of the tested compounds scored in any of these assays.
tim10-1 inh = inhibits growth of tim10-1 mutant yeast | S. cerevisiae tim10-1 ts strain growth, BacTiter-Glo, 24 h | inhibition, % at 20 µM | actives 2.2% (n = 330,000) | AID 463190;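 active = inhibition of at least 40%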;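 note: mutant grown at 25 °C; 0% = DMSO wells with yeast and 100% = wells holding no yeast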
Beta2AR agonist = human beta-2 adrenergic receptor agonism by FAP. AID 504454. response, % (test concentration not listed). P07550. actives 0.43% (n = 340,000). Am2.2-beta2AR cells, FAP receptor internalization, flow cytometry;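 active = response above a set limit, near 3 SD of response in nonfluorescent compounds, cut at about 42% in these data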
Target sequence (P07550 whole entry, looked up): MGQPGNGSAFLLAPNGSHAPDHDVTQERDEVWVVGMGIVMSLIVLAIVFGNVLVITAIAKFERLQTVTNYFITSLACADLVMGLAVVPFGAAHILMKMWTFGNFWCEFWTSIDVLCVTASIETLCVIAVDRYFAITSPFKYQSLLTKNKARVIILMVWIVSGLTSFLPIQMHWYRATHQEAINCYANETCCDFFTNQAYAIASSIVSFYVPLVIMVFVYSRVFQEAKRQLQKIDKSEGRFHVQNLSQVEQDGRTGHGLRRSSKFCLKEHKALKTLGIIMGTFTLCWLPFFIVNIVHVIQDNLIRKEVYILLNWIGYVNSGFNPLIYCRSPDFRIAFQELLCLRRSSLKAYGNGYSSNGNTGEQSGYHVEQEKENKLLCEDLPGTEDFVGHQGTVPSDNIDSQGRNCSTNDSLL
tim23-1 inh = inhibits growth of tim23-1 mutant yeast; S. cerevisiae tim23-1 growth, BacTiter-Glo luminescence, 24 h; actives 1.3% (n = 330,000); inhibition, % at 20 µM;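 active = growth inhibition of the mutant yeast at or above 50%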;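 note: temperature-sensitive mutant grown at 25 °C; plate controls were DMSO-treated mutant yeast for no effect and medium wells lacking yeast for full effect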
TIM10 inh = TIM10 yeast growth inhibition; S. cerevisiae TIM10 strain growth, BacTiter-Glo luminescence, 24 h; inhibition, % at 10 µM; actives 1.4% (n = 330,000); AID 463195;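 active = inhibition of 40% or more at the single tested concentration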;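 note: wild-type TIM10 isogenic control strain grown at permissive 25 °C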
PfHsp90 set2 = reduces growth (ATP signal) of yeast expressing P. falciparum Hsp90; S. cerevisiae expressing PfHsp90, BacTiter-Glo ATP, 48 h; yeast lacking PDR1 and PDR3 efflux regulators; inhibition, % at 9.4 µM; actives 0.32% (n = 310,000); AID 504621;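 active = every replicate shows inhibition above about 80%, whatever the replicate mean, limit read from the data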;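 note: 0% = DMSO neutral controls and 100% = 20 µM radicicol positive controls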
tim10-1 conf = tim10-1 yeast growth inhibition, confirmed. AID 463213. actives 56% (n = 7,400). S. cerevisiae tim10-1 ts strain growth, BacTiter-Glo, 24 h. inhibition, % at 20 µM. shares compounds with tim10-1 inh;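 active = inhibition of yeast growth at or above a set limit in either of two repeat tests at 20 µM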;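 note: tim10-1 mutant grown at permissive 25 °C to find synthetic lethal compounds; 0% = DMSO yeast wells and 100% = medium wells without yeast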
TIM10 conf = TIM10 yeast growth inhibition, confirmed | AID 463215 | inhibition, % at 10 µM | S. cerevisiae tim10 strain growth, BacTiter-Glo luminescence, 24 h | actives 63% (n = 4,600) | shares compounds with TIM10 inh;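 active = inhibition of yeast growth at or above a set limit in either of two replicates at 10 µM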;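 note: this counterscreen used the strain with wild-type TIM10; 0% = yeast with DMSO and 100% = medium wells lacking yeast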
Numbers without * were called inactive; nt = not tested or not shown.

SMILES | tim10-1 inh | Beta2AR agonist | tim23-1 inh | TIM10 inh | PfHsp90 set2 | tim10-1 conf | TIM10 conf
Cc1nc(N2CCC(C)CC2)c2oc3ccccc3c2n1 | 48.9* | -3.5 | 45.9 | 45.6* | -6.3 | 27.4 | 46.8*
Cc1cc2ncn(-c3ncnc4sc5c(c34)CCC(C)C5)c2cc1C (stereo unspecified) | 49.9* | -0.4 | 47.0 | 52.2* | -50.1 | 44.8* | 45.3*
CCOc1ccc(CSCCNC(=S)Nc2ccccc2)cc1 | 41.6* | -7.4 | 44.7 | 47.0* | -8.0 | 19.8 | -40.0
CC1(CNC(=O)C(=O)NCC2(C)CO2)CO1 (stereo unspecified) | nt | -1.5 | nt | nt | 4.3 | nt | nt
FC(F)Sc1ccc(NC(=S)NCc2ccccc2)cc1 | 48.1* | 1.3 | 44.1 | 56.1* | -21.7 | 40.8* | 43.6*
CC1CCCCN1CCCNC(=O)CN1C(=O)c2cccnc2Oc2ccccc21 (stereo unspecified) | 5.2 | -1.6 | 7.4 | 10.2 | -12.1 | nt | nt
CC(C)NC(=O)c1ccc2c(=O)n(C3CCCC3)c(=S)[nH]c2c1 | 13.2 | 2.7 | -5.5 | -8.6 | nt | nt | nt
CCN1CCN(CCNC(=O)c2ccc(/C=C3/Sc4ccccc4N(Cc4cccc(Cl)c4)C3=O)cc2)CC1 | 30.1 | 38.2 | 47.4 | -0.7 | 33.8 | nt | nt
NC(=O)c1ccsc1NC(=O)c1ccc2c(c1)CCCC2 | 46.0* | 2.3 | 49.8 | 56.0* | 9.2 | 19.9 | 37.0*
Cc1ccc2cccc(NC(=S)NC(=O)c3ccn(C)n3)c2n1 | 41.4* | 12.0 | 45.0 | 47.9* | -5.5 | 26.9 | 44.8*
CCOc1cc(/C=C2/C(=O)N(c3ccccc3)N=C2C)ccc1OC(=O)c1ccco1 | 40.4* | -4.7 | 13.7 | 25.3 | 12.1 | 26.4 | nt
COc1ccc(S(=O)(=O)NCc2cccnc2)cc1NC(=O)c1ccc(Cl)cc1 | 20.6 | -5.8 | 26.0 | 8.3 | nt | nt | nt
C=C(C)CN(CC)C(=O)CSc1ccc(S(=O)(=O)N2CCN(C)CC2)cn1 | -6.8 | -5.8 | -18.6 | 8.3 | 13.5 | nt | nt
CC(=O)c1c(C)[nH]c(C(=O)COC(=O)CNS(=O)(=O)c2ccccc2)c1C | 9.8 | -0.2 | -3.2 | -11.6 | nt | nt | nt
CCOC(=O)c1ccccc1N1C(=O)CSC1=S | 49.5* | -1.5 | 42.2 | 48.5* | -18.9 | 26.9 | 45.5*
CC(C)Cn1c2c(c(O)c(C(=O)Nc3nccs3)c1=O)CCCC2 | 42.7* | -2.6 | 43.0 | 55.4* | -47.6 | 38.9* | 20.4
Cc1cccc(Cn2nnc3c2C(=O)c2ccccc2C3=O)c1 | 42.3* | 4.2 | 31.4 | 52.4* | -35.4 | 27.0 | 32.9*
O=C(Cn1cnc2c(nnn2Cc2ccc(F)cc2)c1=O)Nc1ccc2c(c1)OCCO2 | 18.8 | -3.5 | 9.5 | -4.0 | -33.6 | nt | nt
COc1ccc(CC(=O)OCC(=O)NC2CCCC(C)C2C)cc1 (stereo unspecified) | 25.1 | -6.7 | 31.3 | 11.9 | 17.4 | nt | nt
CCc1c(O)nc(SCC(=O)N2CCc3cc(OC)c(OC)cc3[C@@H]2C)[nH]c1=O | -5.3 | -0.5 | -4.9 | 0.7 | -14.4 | nt | nt
CC(C)OC(=O)NCCOC(=O)Nc1ccccc1Cl | -3.7 | -3.5 | 0.3 | -2.2 | 8.4 | nt | nt
O=C(CSc1nncs1)Nc1ccc(N2CCCCC2)cc1 | 10.5 | -3.6 | 11.4 | -0.4 | 0.4 | nt | nt
CC1CCCN(C(=O)c2ccc([N+](=O)[O-])o2)C1 (stereo unspecified) | 56.9* | 2.1 | 40.9 | 45.9* | 2.1 | 40.2* | 40.2*
CCn1c2c(c3cc(Br)ccc31)CCC/C2=N\O | 65.6* | 9.3 | 29.1 | 53.9* | -7.4 | 39.3* | 33.9*
S=C(N/N=C/c1ccco1)NC1CC2CCC1C2 (stereo unspecified) | 50.6* | -8.2 | 48.9 | 42.2* | -9.6 | 35.8* | 51.4*
SMILES | tim10-1 inh | Beta2AR agonist | tim23-1 inh | TIM10 inh | PfHsp90 set2 | tim10-1 conf | TIM10 conf
Cc1ccccc1OCC(=O)Nc1ccc(Cc2ccncc2)cc1 | 42.0* | -10.1 | 36.0 | 40.5* | -1.2 | 40.4* | 20.4
O=C(Nc1ncccn1)c1ccc([N+](=O)[O-])cc1[N+](=O)[O-] | -5.4 | 2.6 | 4.7 | 14.5 | -9.7 | nt | nt
Cc1occc1-c1nnc(SCC(=O)N2CCCC(C)C2)o1 (stereo unspecified) | 15.9 | 15.0 | 15.9 | 4.2 | 3.5 | nt | nt
CC(C)CC(=O)NC(=S)Nc1ccc(Cl)cn1 | 43.0* | -21.3 | 49.7 | 46.8* | 39.7 | 37.5* | 40.1*
COc1ccc(/C=C/C(=O)C2(O)CCCCC2)cc1OC | 47.5* | 6.8 | 40.7 | 43.5* | nt | 39.9* | 31.4*
CC1=CN(S(=O)(=O)c2ccc(C)cc2)C[C@@H]2c3ccccc3N(S(=O)(=O)c3ccc(C)cc3)[C@H]12 | 18.9 | -4.2 | 34.1 | 2.4 | -17.6 | nt | nt
Cc1cc2ccccn2c1C(=O)c1ccc([N+](=O)[O-])o1 | 46.0* | 7.2 | 0.2 | 76.8* | nt | 29.9 | 91.2*
O=C(Nc1nc2ccc(F)cc2s1)c1cccc(S(=O)(=O)N2CCc3ccccc32)c1 | 40.3* | -0.8 | 27.5 | 50.0* | 13.1 | 21.2 | -0.6
CCOC(=O)C1=C(C)N(C)C(=O)NC1c1c(O)ccc2ccccc12 (stereo unspecified) | -0.6 | 7.0 | 7.0 | 15.2 | 17.4 | nt | nt
Cc1cccc2cc(C#N)c(NCCCNS(=O)(=O)c3ccc(Cl)cc3)nc12 | -11.4 | 3.4 | 23.3 | 0.6 | -27.9 | nt | nt
O=[N+]([O-])c1nn(-c2ccc3c(c2)OCCO3)n(O)c1=NC1CCCC1 | 55.2* | -2.3 | 40.2 | 58.2* | nt | 47.1* | 41.4*
O=C(N/N=C/c1ccccn1)c1cc([N+](=O)[O-])cc([N+](=O)[O-])c1 | 42.3* | 17.4 | 20.0 | 48.4* | 9.7 | 11.1 | 7.9
Cc1cc(OC(=O)c2c(Cl)cc(Cl)cc2Cl)nc(C)n1 | 26.8 | -5.5 | 31.4 | 28.4 | nt | nt | nt
O=C(Cc1ccccc1)N/N=C/c1cc(Br)cc(Br)c1O | 34.3 | 11.6 | 25.5 | 38.1 | -4.3 | nt | nt
COc1cc(OC)cc(-c2sc3ccc(OC)cc3c2C#CC2(N)CCCCC2)c1 | 43.6* | 18.8 | 12.3 | 44.7* | -2.3 | 18.2 | 26.4
COc1ccccc1OCCCOc1ccc(/C=C2\SC(=O)NC2=O)cc1OC | 5.3 | 13.8 | 11.1 | 10.6 | -1.2 | nt | nt
NC(=O)/C(=N\OC(=O)c1ccco1)c1nc(-c2ccc(Br)cc2)cs1 | 42.6* | 28.6 | 47.0 | 45.8* | -18.9 | 39.7* | 43.4*
CC(C)(C)C(=O)Nc1ccc(C(=O)COC(=O)c2ccccn2)cc1 | -19.2 | 16.3 | 5.9 | 1.2 | -25.8 | nt | nt
O=S(=O)(NCCSCc1c(Cl)cccc1Cl)c1ccc2c(c1)OCCO2 | 53.5* | -2.4 | 48.1 | 50.2* | 25.3 | 45.0* | 35.2*
O=C(c1ccco1)N1CCN(c2ccc(F)cc2)CC1 | -9.5 | -1.8 | 8.4 | 3.5 | 1.4 | nt | nt
CCOc1ccccc1N(C(=O)Nc1ccc(Cl)cc1)C1=NCCS1 | 4.7 | 0.6 | 6.4 | 13.0 | -73.7 | nt | nt
CCCC(=O)Nc1ccc(-c2nc3cc(C)ccc3o2)cc1 | 43.5* | 1.1 | 47.9 | 54.9* | 9.0 | 32.2* | 51.7*
Cc1cc(C)n(CC(=O)N2N=C(C(F)F)CC2(O)C(F)F)n1 (stereo unspecified) | 5.4 | -0.7 | 7.9 | -5.1 | -5.1 | nt | nt
